# According to paper PMC7862700, “An all-to-all approach to the identification of sequence-specific readers for epigenetic DNA modifications on cytosine”:
# Experiments:
# Assay in all cases: DAPPL (digital affinity profiling via proximity ligation, sequencing); 10 mM Tris-HCl pH 7.5, 50 mM NaCl, 1 mM DTT, 4% glycerol, room temperature, 30 min; GST-TFs on glutathione beads, 16-mer random dsDNA library, 0.1% formaldehyde crosslink after washing; high values mean tight binding
# Settings in all cases: protein: recombinant; tags: N-terminal GST; dsDNA, one strand shown
# ETV1 = ETV1 (Homo sapiens, UniProt P50549 1-477)
# Summary of the method: (§1)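 Human transcription factors fused to GST were expressed in yeast, captured on glutathione beads, given DNA barcodes and pooled with a GST-only negative control. Pools were incubated with 200 nmole of a 16-mer random double-stranded DNA library in Tris/NaCl/DTT/glycerol buffer at room temperature for 30 min. They were then washed, crosslinked with 0.1% formaldehyde, proximity-ligated (BsaI/T4 ligase, 1 h, 37 °C), PCR-amplified and sequenced on an Illumina NextSeq500. Binding signal is each 6-mer's read frequency for a factor divided by its frequency for the GST control.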
# ERF = target: T1, ERF (Homo sapiens, UniProt P50548 1-548)
# T1 sequence: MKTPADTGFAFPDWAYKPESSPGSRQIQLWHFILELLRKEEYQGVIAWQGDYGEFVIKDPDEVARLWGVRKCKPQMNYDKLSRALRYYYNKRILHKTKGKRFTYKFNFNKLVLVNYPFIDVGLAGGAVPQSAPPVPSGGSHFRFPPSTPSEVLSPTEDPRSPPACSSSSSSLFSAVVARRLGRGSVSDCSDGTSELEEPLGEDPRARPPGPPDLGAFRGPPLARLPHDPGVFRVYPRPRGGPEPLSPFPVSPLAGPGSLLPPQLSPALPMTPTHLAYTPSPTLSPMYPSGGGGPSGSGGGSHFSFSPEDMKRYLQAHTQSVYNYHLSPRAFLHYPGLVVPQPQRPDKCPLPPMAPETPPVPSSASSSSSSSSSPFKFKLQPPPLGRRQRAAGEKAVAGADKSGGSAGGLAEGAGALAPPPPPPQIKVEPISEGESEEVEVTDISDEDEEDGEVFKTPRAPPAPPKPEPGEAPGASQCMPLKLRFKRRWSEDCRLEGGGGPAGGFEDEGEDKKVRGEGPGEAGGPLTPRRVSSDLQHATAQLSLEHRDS
# Summary of the method: as §1
# ETV3L = target: T2, ETV3L (Homo sapiens, UniProt Q6ZN32 1-361)
# T2 sequence: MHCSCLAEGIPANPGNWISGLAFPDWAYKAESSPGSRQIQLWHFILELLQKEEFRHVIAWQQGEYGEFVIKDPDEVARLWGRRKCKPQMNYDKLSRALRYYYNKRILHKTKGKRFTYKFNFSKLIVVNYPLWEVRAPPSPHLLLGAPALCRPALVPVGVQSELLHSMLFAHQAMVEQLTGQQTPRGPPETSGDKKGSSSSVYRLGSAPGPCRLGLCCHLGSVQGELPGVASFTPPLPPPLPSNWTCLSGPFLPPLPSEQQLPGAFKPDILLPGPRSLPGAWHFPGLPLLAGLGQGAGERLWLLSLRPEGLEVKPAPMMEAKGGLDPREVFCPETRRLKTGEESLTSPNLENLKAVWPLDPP
# Summary of the method: as §1
# ETS2 = target: T3, ETS2 (Homo sapiens, UniProt P15036 1-469)
# T3 sequence: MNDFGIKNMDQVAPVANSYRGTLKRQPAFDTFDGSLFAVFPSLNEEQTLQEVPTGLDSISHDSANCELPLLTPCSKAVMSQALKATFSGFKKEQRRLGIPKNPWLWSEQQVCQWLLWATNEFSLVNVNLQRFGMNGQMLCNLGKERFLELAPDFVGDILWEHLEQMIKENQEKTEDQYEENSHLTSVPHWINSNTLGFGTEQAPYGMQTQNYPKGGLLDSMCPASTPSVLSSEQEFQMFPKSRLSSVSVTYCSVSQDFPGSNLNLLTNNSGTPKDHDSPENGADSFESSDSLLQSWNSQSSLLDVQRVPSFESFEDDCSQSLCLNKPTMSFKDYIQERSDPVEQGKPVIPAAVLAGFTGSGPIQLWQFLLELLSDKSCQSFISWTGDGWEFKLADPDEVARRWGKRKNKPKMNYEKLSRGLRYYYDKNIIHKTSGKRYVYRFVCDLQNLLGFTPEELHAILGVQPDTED
# Summary of the method: as §1
# SPDEF = target: T4, SPDEF (Homo sapiens, UniProt O95238 1-335)
# T4 sequence: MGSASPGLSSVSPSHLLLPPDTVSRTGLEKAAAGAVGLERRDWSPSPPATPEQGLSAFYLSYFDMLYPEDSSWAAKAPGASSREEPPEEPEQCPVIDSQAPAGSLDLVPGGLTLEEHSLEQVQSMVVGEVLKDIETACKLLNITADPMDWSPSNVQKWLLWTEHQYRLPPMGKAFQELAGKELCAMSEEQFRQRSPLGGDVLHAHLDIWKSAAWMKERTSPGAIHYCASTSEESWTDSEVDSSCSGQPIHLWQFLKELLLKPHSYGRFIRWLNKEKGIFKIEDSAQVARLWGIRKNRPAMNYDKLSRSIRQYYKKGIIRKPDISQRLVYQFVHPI
# Summary of the method: as §1
# ETV7 = target: T5, ETV7 (Homo sapiens, UniProt Q9Y603 1-341)
# T5 sequence: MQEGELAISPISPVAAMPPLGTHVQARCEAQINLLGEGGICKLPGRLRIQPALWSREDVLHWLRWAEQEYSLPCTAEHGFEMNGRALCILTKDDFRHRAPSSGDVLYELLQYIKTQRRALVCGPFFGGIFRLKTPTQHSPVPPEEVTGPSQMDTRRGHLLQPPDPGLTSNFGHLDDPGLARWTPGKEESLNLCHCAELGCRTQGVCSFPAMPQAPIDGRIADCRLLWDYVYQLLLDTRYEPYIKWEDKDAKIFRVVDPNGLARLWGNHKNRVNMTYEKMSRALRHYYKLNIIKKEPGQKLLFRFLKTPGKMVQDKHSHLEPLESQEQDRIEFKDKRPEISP
# Summary of the method: as §1
# ELF5 = target: T6, ELF5 (Homo sapiens, UniProt Q9UKW6-2 1-255)
# T6 sequence: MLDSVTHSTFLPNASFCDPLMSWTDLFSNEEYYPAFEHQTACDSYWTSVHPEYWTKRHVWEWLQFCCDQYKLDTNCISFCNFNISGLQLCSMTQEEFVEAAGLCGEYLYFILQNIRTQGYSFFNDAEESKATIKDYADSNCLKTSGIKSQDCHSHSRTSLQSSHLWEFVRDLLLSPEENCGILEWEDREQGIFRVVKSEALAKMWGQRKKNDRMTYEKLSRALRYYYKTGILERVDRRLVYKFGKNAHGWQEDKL
# Summary of the method: as §1
# ETV3 = target: T7, ETV3 (Homo sapiens, UniProt P41162-2 1-143)
# T7 sequence: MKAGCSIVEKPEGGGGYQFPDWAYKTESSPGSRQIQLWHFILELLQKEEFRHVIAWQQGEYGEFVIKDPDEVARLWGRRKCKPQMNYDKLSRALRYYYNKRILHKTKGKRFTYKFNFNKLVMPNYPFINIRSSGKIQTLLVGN
# Summary of the method: as §1
# ETV6 = ETV6 (Homo sapiens, UniProt P41212 1-452)
# Summary of the method: as §1
# Sequence of ETV6 (P41212 whole entry): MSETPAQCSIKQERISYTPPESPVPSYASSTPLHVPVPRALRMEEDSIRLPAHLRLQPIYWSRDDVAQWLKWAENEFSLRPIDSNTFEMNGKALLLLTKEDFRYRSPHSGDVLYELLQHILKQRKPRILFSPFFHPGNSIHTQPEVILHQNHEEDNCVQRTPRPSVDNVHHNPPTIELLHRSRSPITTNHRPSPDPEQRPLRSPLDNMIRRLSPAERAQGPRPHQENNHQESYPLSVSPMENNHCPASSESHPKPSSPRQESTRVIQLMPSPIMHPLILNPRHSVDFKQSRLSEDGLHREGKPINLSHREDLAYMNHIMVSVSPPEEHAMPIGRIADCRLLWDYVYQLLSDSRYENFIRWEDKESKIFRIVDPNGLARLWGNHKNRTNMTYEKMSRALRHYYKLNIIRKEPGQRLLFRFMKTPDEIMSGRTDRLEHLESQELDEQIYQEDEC
# Sequence of ETV1 (P50549 whole entry, the tested form may be a part): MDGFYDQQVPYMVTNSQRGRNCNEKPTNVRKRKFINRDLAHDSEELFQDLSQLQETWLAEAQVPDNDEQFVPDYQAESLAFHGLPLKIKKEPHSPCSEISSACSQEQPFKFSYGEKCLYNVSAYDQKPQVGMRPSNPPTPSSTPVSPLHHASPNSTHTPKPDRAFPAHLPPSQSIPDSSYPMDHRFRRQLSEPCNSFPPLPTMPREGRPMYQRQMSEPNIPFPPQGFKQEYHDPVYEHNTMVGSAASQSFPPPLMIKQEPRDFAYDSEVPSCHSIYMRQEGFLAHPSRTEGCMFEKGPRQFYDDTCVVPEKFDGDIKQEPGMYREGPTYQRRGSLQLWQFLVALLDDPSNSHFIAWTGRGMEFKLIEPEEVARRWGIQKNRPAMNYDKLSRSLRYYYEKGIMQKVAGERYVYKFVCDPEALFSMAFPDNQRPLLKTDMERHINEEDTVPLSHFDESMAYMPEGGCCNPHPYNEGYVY
sequence,measurement,setting,value
ATAATA,binding signal,ETV1,"1.17 fold enrichment (6-mer frequency, TF over GST control)"
same,binding signal,ERF,"1.32 fold enrichment (6-mer frequency, TF over GST control)"
same,binding signal,ETV3L,"1.14 fold enrichment (6-mer frequency, TF over GST control)"
same,binding signal,ETS2,"1.2 fold enrichment (6-mer frequency, TF over GST control)"
same,binding signal,SPDEF,"1.15 fold enrichment (6-mer frequency, TF over GST control)"
same,binding signal,ETV7,"1.14 fold enrichment (6-mer frequency, TF over GST control)"
same,binding signal,ELF5,"1.17 fold enrichment (6-mer frequency, TF over GST control)"
same,binding signal,ETV3,"1.2 fold enrichment (6-mer frequency, TF over GST control)"
same,binding signal,ETV6,"1.2 fold enrichment (6-mer frequency, TF over GST control)"
